Source: the supplement of paper PMC12494721
Where a name gives a salt, the structure may show the parent alone.

Key:
Conditions in all cases: incubation time: 27 h, anaerobic, 37 °C;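 for the amine columns active = adjusted P below 0.05 in both replicates with a change the same way and a mean fold change under 0.8 or over 1.25; inactive = the rest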
[1] = test system: Clostridium sporogenes DSM 1664; experiment: growth (OD595) fold change vs plate DMSO controls (fold change (ratio)); higher = more growth
Outline: (§1)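 Anaerobic mGAM cultures in 96-well plates were grown for 27 h at 37 °C, and absorbance was then read at 595 nm. After blank and compound background correction with 20 µM compound solutions in water, a calibration factor of 5 gave OD. Growth is the fold change relative to the median of each plate's DMSO controls. Values are means of 2 biological replicates, with fold changes above 1.5 set to NA.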

Escherichia coli IAI1 [2] = experiment: as above
Outline: as §1

[3] = test system: Klebsiella aerogenes DSM 30053; experiment: as above
Outline: as §1

[4] = test system: Ruminococcus gnavus DSM 108212; experiment: as above
Outline: as §1

[5] = test system: Klebsiella aerogenes DSM 30053; experiment: fold change of Histamine concentration vs plate DMSO controls (fold change (ratio)); higher = more amine produced, active = hit call of the paper (significant change in both replicates, either direction)
Outline: (§2)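 Extracts of whole anaerobic mGAM cultures were analysed for amines by LC–triple-quadrupole MS with dynamic MRM and external calibration curves, with drift corrected within batch. Four gut strains were grown at 37 °C for 27 h in 80 µL wells with compounds at 20 µM final, sweeteners at 50 µM final. Each value expresses fold change over plate DMSO controls. The average of 2 biological replicates is shown.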

[6] = test system: Clostridium sporogenes DSM 1664; experiment: fold change of Tryptamine concentration vs plate DMSO controls (fold change (ratio)); higher = more amine produced, active = hit call of the paper (significant change in both replicates, either direction)
Outline: as §2

[7] = test system: Ruminococcus gnavus DSM 108212; experiment: as above
Outline: as §2

Escherichia coli IAI1 [8] = experiment: fold change of Putrescine concentration vs plate DMSO controls (fold change (ratio)); higher = more amine produced, active = hit call of the paper (significant change in both replicates, either direction)
Outline: as §2

[9] = test system: Klebsiella aerogenes DSM 30053; experiment: as above
Outline: as §2

Escherichia coli IAI1 [10] = experiment: fold change of Cadaverine concentration vs plate DMSO controls (fold change (ratio)); higher = more amine produced, active = hit call of the paper (significant change in both replicates, either direction)
Outline: as §2

[11] = test system: Klebsiella aerogenes DSM 30053; experiment: as above
Outline: as §2

[12] = test system: Ruminococcus gnavus DSM 108212; experiment: fold change of 2-Phenylethylamine concentration vs plate DMSO controls (fold change (ratio)); higher = more amine produced, active = hit call of the paper (significant change in both replicates, either direction)
Outline: as §2

| Compound | growth [1] | growth (Escherichia coli IAI1 [2]) | growth [3] | growth [4] | fold change of Histamine concentration [5] | fold change of Tryptamine concentration [6] | fold change of Tryptamine concentration [7] | fold change of Putrescine concentration (Escherichia coli IAI1 [8]) | fold change of Putrescine concentration [9] | fold change of Cadaverine concentration (Escherichia coli IAI1 [10]) | fold change of Cadaverine concentration [11] | fold change of 2-Phenylethylamine concentration [12] |
| --- | --- | --- | --- | --- | --- | --- | --- | --- | --- | --- | --- | --- |
| CC(C)CN(C[C@@H](O)[C@H](Cc1ccccc1)NC(=O)O[C@H]1CO[C@H]2OCC[C@H]21)S(=O)(=O)c1ccc(N)cc1 [Darunavir] (20 µM) | 1.14 | 1 | 1 | 0.966 | 1.05 (inactive) | 1.01 (inactive) | 0.863 (inactive) | 1.04 (inactive) | 0.998 (inactive) | 1.05 (inactive) | 0.996 (inactive) | 0.837 (inactive) |
| Nc1ccc(/N=N/c2ccccc2)c(N)n1 [Phenazopyridine hydrochloride] (20 µM) | 1.12 | 0.985 | 0.982 | 1.06 | 0.998 (inactive) | 0.991 (inactive) | 1.02 (inactive) | 0.969 (inactive) | 0.986 (inactive) | 1.02 (inactive) | 0.994 (inactive) | 0.969 (inactive) |
| Clc1ccc(Cn2c(CN3CCCC3)nc3ccccc32)cc1 [Clemizole hydrochloride] (20 µM) | 1.15 | 1.01 | 1.05 | 0.643 | 0.939 (inactive) | 1.11 (inactive) | 0.858 (inactive) | 0.882 (inactive) | 0.958 (inactive) | 1.41 (active) | 1.01 (inactive) | 0.968 (inactive) |
| CC(C)(C#N)c1cc(Cn2cncn2)cc(C(C)(C)C#N)c1 [Anastrozole] (20 µM) | 0.911 | 1.16 | 1.01 | 1.02 | 1.02 (inactive) | 1.11 (inactive) | 1.09 (inactive) | 1.06 (inactive) | 0.954 (inactive) | 1.01 (inactive) | 0.994 (inactive) | 1.1 (inactive) |
| CCN(CC)CC#CCOC(=O)C(O)(c1ccccc1)C1CCCCC1 (stereo not drawn) [Oxybutynin chloride] (20 µM) | 1.01 | 0.971 | 1 | 0.917 | 1.01 (inactive) | 1.01 (inactive) | 0.977 (inactive) | 1.01 (inactive) | 1.02 (inactive) | 0.909 (inactive) | 1.01 (inactive) | 1.01 (inactive) |
| CCN(CC)CCNc1ccc(CO)c2sc3ccccc3c(=O)c12 [Hycanthone] (20 µM) | 1.05 | 1.03 | 1.03 | 0.939 | 0.979 (inactive) | 0.791 (active) | 0.917 (inactive) | 1.01 (inactive) | 0.993 (inactive) | 0.967 (inactive) | 1.01 (inactive) | 0.917 (inactive) |
| O=C(NCCNCC(O)COc1ccc(O)cc1)N1CCOCC1 (stereo not drawn) [Xamoterol hemifumarate] (20 µM) | 1.1 | 0.989 | 0.983 | 1 | 1.06 (inactive) | 0.992 (inactive) | 0.889 (inactive) | 1.03 (inactive) | 1.03 (inactive) | 1 (inactive) | 0.986 (inactive) | 0.868 (inactive) |
| NC(=O)Cc1cccc(C(=O)c2ccccc2)c1N [Nepafenac] (20 µM) | 1.01 | 1.03 | 1.06 | 1.09 | 0.929 (inactive) | 1.04 (inactive) | 1.06 (inactive) | 0.989 (inactive) | 0.993 (inactive) | 0.962 (inactive) | 1.04 (inactive) | 1.11 (inactive) |
| CCCCCCCCc1c(CC)nc2ncnn2c1N (20 µM) | 1.11 | 1.05 | 1.04 | 1.16 | 0.991 (inactive) | 1.03 (inactive) | 0.997 (inactive) | 1.01 (inactive) | 1.01 (inactive) | 1.04 (inactive) | 1.01 (inactive) | 0.968 (inactive) |
| Cc1onc(-c2ccccc2)c1C(=O)N[C@@H]1C(=O)N2[C@@H]1SC(C)(C)[C@@H]2C(=O)O [Oxacillin sodium] (20 µM) | 0 | 0.994 | 1.01 | 0 | 0.996 (inactive) | 0.0257 (active) | 0.0465 (active) | 0.949 (inactive) | 0.992 (inactive) | 1.01 (inactive) | 0.984 (inactive) | 0.0469 (active) |
| Nc1nc(N)c2nc(-c3ccccc3)c(N)nc2n1 [Triamterene] (20 µM) | 1.09 | 0.967 | 0.969 | 1.25 | 1.05 (inactive) | 0.928 (inactive) | 0.966 (inactive) | 0.8 (inactive) | 1.01 (inactive) | 1.04 (inactive) | 0.988 (inactive) | 0.907 (inactive) |
| CC(C(=O)O)c1ccc2c(c1)Cc1cccnc1O2 (stereo not drawn) [Pranoprofen] (20 µM) | 1.01 | 1.06 | 1.03 | 0.92 | 0.978 (inactive) | 0.985 (inactive) | 0.95 (inactive) | 0.95 (inactive) | 1.01 (inactive) | 0.993 (inactive) | 1.01 (inactive) | 0.94 (inactive) |
| N#CC(c1ccc(Cl)cc1)c1c(Cl)cc(-n2ncc(=O)[nH]c2=O)cc1Cl (stereo not drawn) [Diclazuril] (20 µM) | 0.806 | 0.993 | 1.08 | 0.961 | 0.913 (inactive) | 0.791 (inactive) | 0.778 (active) | 0.911 (inactive) | 0.967 (inactive) | 0.99 (inactive) | 1.03 (inactive) | 0.81 (inactive) |
| CCOc1cc(CC(=O)N[C@@H](CC(C)C)c2ccccc2N2CCCCC2)ccc1C(=O)O [Repaglinide] (20 µM) | 1.11 | 1.2 | 0.993 | 0.81 | 0.982 (inactive) | 1.18 (inactive) | 1.09 (inactive) | 1.14 (inactive) | 0.966 (inactive) | 1.01 (inactive) | 1.03 (inactive) | 1.13 (inactive) |
| CS(=O)(=O)c1ccc(C2=C(c3ccccc3)C(=O)OC2)cc1 [Rofecoxib] (20 µM) | 1 | 0.962 | 0.973 | 1.1 | 0.981 (inactive) | 1.2 (inactive) | 1.08 (inactive) | 1.02 (inactive) | 0.99 (inactive) | 1.04 (inactive) | 1.01 (inactive) | 1.07 (inactive) |
| CCN(CC)C(=O)/C(C#N)=C/c1cc(O)c(O)c([N+](=O)[O-])c1 [Entacapone] (20 µM) | 0.868 | 0.974 | 1.06 | 1.07 | 1.01 (inactive) | 0.961 (inactive) | 0.929 (inactive) | 0.993 (inactive) | 1.03 (inactive) | 0.977 (inactive) | 0.995 (inactive) | 0.896 (inactive) |
| CC(C(O)c1ccc(O)cc1)N1CCC(Cc2ccccc2)CC1 (stereo not drawn) [Ifenprodil tartrate] (20 µM) | 1.02 | 1.12 | 1.03 | 0.985 | 0.977 (inactive) | 1.02 (inactive) | 1.03 (inactive) | 1.08 (inactive) | 0.973 (inactive) | 0.947 (inactive) | 1 (inactive) | 0.992 (inactive) |
| NC1CCN(c2c(F)cc3c(=O)c(C(=O)O)cn(C4CC4)c3c2Cl)C1 (stereo not drawn) [Clinafloxacin] (20 µM) | 0.00892 | 0.0142 | 0.102 | 0.356 | 0.118 (active) | 0.0514 (active) | 0.337 (active) | 0.703 (inactive) | 0.647 (active) | 0.233 (active) | 0.942 (inactive) | 0.36 (active) |
| CCOc1ccc(Cc2nccc3cc(OCC)c(OCC)cc23)cc1OCC [Ethaverine hydrochloride] (20 µM) | 0.848 | 0.99 | 0.954 | 1.05 | 1 (inactive) | 0.945 (inactive) | 0.935 (inactive) | 1.05 (inactive) | 1.01 (inactive) | 1.03 (inactive) | 0.982 (inactive) | 0.895 (inactive) |
| Cc1cc(CC(=O)O)n(C)c1C(=O)c1ccc(Cl)cc1 [Zomepirac sodium salt] (20 µM) | 1.21 | 0.969 | 0.981 | 1.13 | 1.05 (inactive) | 0.971 (inactive) | 0.972 (inactive) | 1.04 (inactive) | 1.01 (inactive) | 1.01 (inactive) | 0.984 (inactive) | 0.968 (inactive) |
| Cc1cn(-c2cc(NC(=O)c3ccc(C)c(Nc4nccc(-c5cccnc5)n4)c3)cc(C(F)(F)F)c2)cn1 [Nilotinib] (20 µM) | 0.888 | 1.07 | 1.11 | 1.02 | 0.924 (inactive) | 1.06 (inactive) | 0.879 (inactive) | 1 (inactive) | 1.01 (inactive) | 0.967 (inactive) | 1.01 (inactive) | 0.897 (inactive) |
| CC[C@H]1OC(=O)[C@H](C)[C@@H](O[C@H]2C[C@@](C)(OC)[C@@H](O)[C@H](C)O2)[C@H](C)[C@@H](O[C@@H]2O[C@H](C)C[C@H](N(C)C)[C@H]2O)[C@](C)(O)C[C@@H](C)/C(=N\OCOCCOC)[C@H](C)[C@@H](O)[C@]1(C)O [Roxithromycin] (20 µM) | 0.00175 | 0.826 | 0.95 | 0.194 | 0.995 (inactive) | 0.0367 (active) | 0.0981 (active) | 0.576 (active) | 0.973 (inactive) | 0.909 (inactive) | 1 (inactive) | 0.123 (active) |
| CC(=O)Nc1ccc(CC(=O)O)cc1 [Actarit] (20 µM) | 0.864 | 0.972 | 1.03 | 1.11 | 1.02 (inactive) | 1.03 (inactive) | 0.992 (inactive) | 1.35 (inactive) | 1 (inactive) | 0.96 (inactive) | 1.01 (inactive) | 0.944 (inactive) |
| CN1CCC(=C2c3ccccc3CC(=O)c3sccc32)CC1 [Ketotifen fumarate] (20 µM) | 1 | 0.988 | 1.07 | 1 | 0.935 (inactive) | 1.02 (inactive) | 0.991 (inactive) | 0.966 (inactive) | 0.996 (inactive) | 1.01 (inactive) | 1.01 (inactive) | 0.968 (inactive) |
